The values below are quoted from earlier work in PubChem BioAssay AID977611.

Screen size: about 3,900 compounds; about 3,900 (100%) were called active. No cut-off is given here; in the data, nearly all actives have Kd up to about 4200 µM. So high a share suggests a set chosen from earlier hits. This is one part of the list. Numbered stars: 1 amine (or outer) side, 2 acyl side, 3 side chain; on linkers, the order of the positions; unused ones are H or OH. Where a SMILES comes first, the peptide text is derived from it. Non-standard residues stand in square brackets, D forms with d. Square brackets hold non-standard residues; d marks the D form. Residues, ends and D or L forms follow the SMILES beside them. Peptide text beside a SMILES is read from it. [ ]: non-standard residue; d: D form. Lys(Me3) = C[N+](C)(C)CCCC[C@H](N)C(=O)O; Orn(CH(NH2)2) = NC(N)NCCC[C@H](N)C(=O)O; X1 = CNC(NC)NCCC[C@H](N[*:1])C(=O)[*:2]; Abu = CC[C@H](N)C(=O)O

The term Kd denotes the concentration at which binding is half-saturated.

The nature of this series: PubChem AID 977611. To be noted: PDB protein-ligand complexes, literature Kd.

Turning to H-QAQGPPYPTYPGY-OH, the Kd (protein: ESCRT and ALIX binding region (EABR), PDB entry 3e1r) was 1.5 µM (active). For H-DDDEDGYNPYTL-OH, where the note is “protein: CTD interacting domain of Protein NRD1, PDB entry 2mow”, the equilibrium dissociation constant (Kd) was 1.09 µM (active). On to `CC[C@H](NC(=O)[C@@H](NC(=O)[C@H](CC(C)C)NC(=O)[C@H](CC(=O)O)NC(=O)[C@H](CCC(N)=O)NC(=O)[C@H](CCC(=O)O)NC(=O)[C@@H](NC(=O)[C@@H]1CCCN1C(=O)[C@@H]1CCCN1C(=O)[C@@H](N)CC(C)C)[C@@H](C)O)[C@@H](C)O)C(=O)N[C@@H](CC(C)C)C(=O)N[C@@H](CC(C)C)C(=O)N[C@@H](C)C(=O)N[C@@H](CCC(=O)O)C(=O)O` (H-LPPTEQDLT[Abu]LLAE-OH), for which the Kd (protein: nuclear coactivator 1 (NCoA-1) PAS-B domain, PDB entry 1oj5) was 0.8 µM (active). For the compound `C[C@H](N)C(=O)N[C@@H](CCCN=C(N)N)C(=O)N[C@H](C(=O)N[C@@H](CCCC[N+](C)(C)C)C(=O)N[C@@H](CCC(N)=O)C(=O)N[C@H](C(=O)N[C@@H](C)C(=O)N[C@@H](CCCNC(N)=[N+](C)C)C(=O)N[C@@H](CCCCN)C(=O)O)[C@@H](C)O)[C@@H](C)O`, the dissociation constant (Kd) (protein: human Spindlin1, PDB entry 4mzf) is 0.045 µM (active). As for `C[C@H](N)C(=O)N[C@@H](CCCN=C(N)N)C(=O)N[C@H](C(=O)N[C@@H](CCCC[N+](C)(C)C)C(=O)N[C@@H](CCC(N)=O)C(=O)N[C@H](C(=O)N[C@@H](C)C(=O)O)[C@@H](C)O)[C@@H](C)O` (H-ART[Lys(Me3)]QTA-OH), where the note is “protein: human Spindlin1, PDB entry 4mzh”, the dissociation constant (Kd) was 0.066 µM (active). For the compound `C[C@H](N)C(=O)N[C@@H](CCCNC(N)N)C(=O)N[C@@H](CCCC[N+](C)(C)C)C(=O)N[C@@H](CO)C(=O)N[C@@H](C)C(=O)NCC(=O)N[C@@H](C)C(=O)N[C@@H](C)C=O` (H-A[Orn(CH(NH2)2)][Lys(Me3)]SAGAA-aldehyde), the equilibrium dissociation constant (Kd) (protein: Polycomb protein EED residues 77-441, PDB entry 3iiy) was 16 µM (active).

As to `CNC(NC)NCCC[C@H](NC(=O)[C@H](C)N)C(=O)N[C@H](C(=O)N[C@@H](CCCC[N+](C)(C)C)C(=O)N[C@@H](CCC(N)=O)C(=O)N[C@H](C(=O)N[C@@H](C)C(=O)N[C@@H](C)C(=O)N[C@@H](C)C(N)=O)[C@@H](C)O)[C@@H](C)O` (H-A[X1]T[Lys(Me3)]QTAAA-NH2), the Kd (protein: RAG2-PHD, PDB entry 2v87) is 25.1 µM (active). For the compound `C[C@H](N)C(=O)N[C@@H](CCCNC(N)N)C(=O)N[C@@H](CCCC[N+](C)(C)C)C(=O)N[C@@H](CO)C(=O)N[C@@H](C)C(=O)O` (H-A[Orn(CH(NH2)2)][Lys(Me3)]SA-OH), the dissociation constant (Kd) (protein: Polycomb protein EED residues 77-441, PDB entry 3iiw) was 36.4 µM (active).

In the case of `C[C@H](N)C(=O)N[C@@H](CCCNC(N)N)C(=O)N[C@H](C(=O)N[C@@H](CCCC[N+](C)(C)C)C(=O)N[C@@H](CCC(N)=O)C(=O)N[C@H](C(=O)O)[C@@H](C)O)[C@@H](C)O` (H-A[Orn(CH(NH2)2)]T[Lys(Me3)]QT-OH), the Kd (protein: bromodomain PHD finger transcription factor, PDB entry 2f6j) is 2.7 µM (active). For `C[C@H](N)C(=O)N[C@@H](CCCNC(N)N)C(=O)N[C@H](C(=O)N[C@@H](CCCC[N+](C)(C)C)C(=O)N[C@@H](CCC(N)=O)C(=O)N[C@H](C(=O)N[C@@H](C)C(=O)O)[C@@H](C)O)[C@@H](C)O` (H-A[Orn(CH(NH2)2)]T[Lys(Me3)]QTA-OH), the equilibrium dissociation constant (Kd) was 21 µM (active) (protein: Histone-lysine N-methyltransferase MLL5, PDB entry 4l58); 2.4 µM (active) (protein: Inhibitor of growth protein 5, PDB entry 3c6w); 10.4 µM (active) (protein: Jumonji domain-containing protein 2A, PDB entry 2gfa). Turning to `CN(C)S(=O)(=O)c1ccsc1`, the Kd was 3200 µM (active) (protein: Pantothenate synthetase (T2A, E77G mutation), PDB entry 4efk) and 1700 µM (active) (protein: Pantothenate synthetase (T2A, E77G mutation), PDB entry 4g5y). With `CC1(C)NC(N)NC(N)N1c1ccc(Cl)cc1` (stereo unspecified), the Kd (protein: Dihydrofolate reductase, PDB entry 4kne) is 1.26 µM (active). As for `CC(=O)NCCCCNc1ncnc2c1ncn2[C@@H]1O[C@H](CN(CCCNC(=O)Nc2ccc(C(C)(C)C)cc2)C(C)C)[C@@H](O)[C@H]1O`, the Kd (protein: Histone-lysine N-methyltransferase, H3 lysine-79 specific DOT1L, PDB entry 4wvl) is 0.131 µM (active). Take `CCCCC/C=C\C\C=C/C=C/C=C/C[C@@H](O)CCCC(=O)O`: where the note is “protein: Tablysin 15, PDB entry 3u3u”, the Kd was 0.133 µM (active). Regarding `C[C@H](N)C(=O)N[C@@H](CO)C(=O)N[C@@H](CCCN=C(N)N)C(=O)N[C@@H](Cc1c[nH]c2ccccc12)C(=O)N[C@@H](CC(=O)O)C(=O)N[C@@H](CCC(=O)O)C(=O)N[C@H](C(=O)N1CCC[C@H]1C(=O)O)[C@@H](C)O` (H-ASRWDETP-OH), the dissociation constant Kd (protein: RNA-binding protein 39 CAPER-alpha, PDB entry 4oz1) is 2.4 µM (active). Take `CC[C@H](N)C(=O)N[C@H](C(=O)N[C@@H](Cc1ccccc1)C(=O)N[C@@H](CO)C(=O)N[C@@H](CC(=O)O)C(=O)N[C@@H](CC(C)C)C(=O)N[C@@H](Cc1c[nH]c2ccccc12)C(=O)N[C@@H](CCCCN)C(=O)N[C@@H](CC(C)C)C(=O)N[C@@H](CC(C)C)C(=O)N1CCC[C@H]1C(=O)O)[C@@H](C)O` (H-[Abu]TFSDLWKLLP-OH): the Kd (protein: native Mdm4 protein, PDB entry 2z5s) was 2.2 µM (active). `CC(C)C[C@H](NC(=O)[C@H](CC(=O)O)NC(=O)[C@H](CO)NC(=O)[C@H](Cc1ccccc1)NC(=O)[C@@H](NC(=O)[C@@H](N)CCC(=O)O)[C@@H](C)O)C(=O)N[C@@H](Cc1c[nH]c2ccccc12)C(=O)N[C@@H](CCCCN)C(=O)N[C@@H](CC(C)C)C(=O)N[C@@H](CC(C)C)C(=O)N1CCC[C@H]1C(=O)O`: the Kd was 1.9 µM (active) (protein: E3 ubiquitin-protein ligase Mdm2 (E69A, K70A mutation), PDB entry 4hfz) and 2.4 µM (active) (protein: human-mimic Mdm4 protein, PDB entry 2z5t).
